Measurements from PubChem BioAssay AID652054 (National Center for Advancing Translational Sciences (NCATS), 2013).
About 9,100 (2.5%) of roughly 360,000 compounds were called active. Another 4% or so got no clear call; they are omitted. No stated cut-off is given here; in the data, active means max response below about -50%; inconclusive means no clear call, values can overlap the other calls; inactive means above that. The sample as a whole holds a higher share of actives than the screen did.

These molecules were tested against D(3) dopamine receptor (Homo sapiens) (UniProt P35462) (assay: qHTS of D3 Dopamine Receptor Antagonist: qHTS). Settings: D3R cells, DiscoveRx beta-arrestin luminescence, antagonist mode; stronger effect = lower value.
D(3) dopamine receptor (Homo sapiens), sequence (P35462 whole entry, looked up): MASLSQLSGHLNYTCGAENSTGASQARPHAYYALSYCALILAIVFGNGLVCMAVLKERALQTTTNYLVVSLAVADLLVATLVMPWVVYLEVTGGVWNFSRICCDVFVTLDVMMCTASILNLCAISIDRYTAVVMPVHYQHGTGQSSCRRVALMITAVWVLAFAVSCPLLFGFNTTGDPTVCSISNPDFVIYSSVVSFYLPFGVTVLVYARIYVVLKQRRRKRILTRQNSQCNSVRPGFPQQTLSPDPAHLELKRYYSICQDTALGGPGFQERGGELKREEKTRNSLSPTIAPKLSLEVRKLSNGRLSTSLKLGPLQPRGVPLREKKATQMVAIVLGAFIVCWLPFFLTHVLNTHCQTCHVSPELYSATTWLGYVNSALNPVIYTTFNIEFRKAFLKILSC
In short: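 Cells expressing the human receptor were seeded at 1500 cells/well, incubated overnight at 37 degrees C in 5% CO2, then exposed to library compounds with dopamine controls for 90 minutes at 37 degrees C before luminescent detection.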
On the % scale 0 is the no-effect control and ±100 the full control effect.

Max response, negative = inhibition, inactive:
C#CCN(C[C@@H]1[C@@H](OC(=O)NC2CC2)[C@@H](OC(=O)NC2CC2)Cn2c(=O)ccc(=O)n21)S(=O)(=O)c1ccc(C)cc1 13.1%, C[C@H]1CN([C@@H](C)CO)C(=O)CCCn2cc(nn2)CO[C@@H]1CN(C)S(=O)(=O)c1ccccc1C#N -12.5%, Cc1cccc(N2C(=O)CC(SC(N)=Nc3ccccc3)C2=O)c1 (stereo not drawn) -1.29%, O=C(CN1CCN(S(=O)(=O)c2ccc(F)cc2)CC1)Nc1ccccc1F 0%, FC(F)(F)c1cccc(Cc2noc(CN3CCC(N4CCCCC4)CC3)n2)c1 43.6%, COc1ccc(CCNC(=O)CN(c2ccccc2)S(=O)(=O)c2ccccc2)cc1 -3.43%, CCOC(=O)c1cc(NC(=O)c2cccnc2)ccn1 -0.585%, CCc1nc2c(OCc3cccc(OC)c3)cccn2c1N(C)C(=O)C(C)C 10.3%, COc1ccc(S(=O)(=O)N2CCN(CC(=O)N3CCNC3=O)CC2)cc1OC 3.73%, COc1cc(C(=O)CCc2ccc3c(c2)OCO3)cc(OC)c1OC -2.22%, CCOC(=O)C1CCCN(C(=O)c2ccc(C)c(F)c2)CC1 (stereo not drawn) -26.1%, COc1cc(-c2nnc(NC(=O)CS(=O)(=O)c3ccc(Cl)cc3)o2)cc(OC)c1OC -6.21%, COC(=O)c1cc(S(=O)(=O)NC2CCN(Cc3ccccc3)CC2)cn1C 11.7%, COc1cccc(-c2nc3nc(C)cc(C)n3c2NC2CCCCC2)c1 -19.4%, CCCCCCN1CCN(C2CN(Cc3cn(CCCCCC)nn3)S(=O)(=O)C2)CC1 (stereo not drawn) -13.3%, CCN1C(=O)[C@@H]2[C@@H]3CN(S(=O)(=O)c4ccccc4C)[C@@H](c4ccc(Cl)cc4)[C@@H]3C(=O)C[C@@H]2C1=O -17.8%, CCOC(=O)C1=CC[C@@H](c2ccncc2)N(S(=O)(=O)c2ccc(C)cc2)C1 -4.07%, CCCc1ccc(C(O)c2ncc(-c3cccc(OC)c3)[nH]2)cc1 (stereo not drawn) 0%, CC[C@]12c3[nH]c4ccc(Cl)cc4c3CCN1C(=O)[C@@H](CC(=O)NCCN1CCOCC1)C[C@@H]2C(=O)N1CCN(C(=O)C2CC2)CC1 6.27%, CC(C)(C)c1ccc(C(=O)NNC(=O)Cc2ccccc2)cc1 -17.8%, O=C(NCc1ccco1)c1cccc(-c2ccc3nncn3c2)c1 -9.17%, CC(=O)Nc1ccc(C=Cc2ccc([N+](=O)[O-])cc2)cc1 -0.898%, CCc1ccccc1NC(=O)CSc1nnc([C@@H](NC(=O)OC(C)(C)C)C(C)CC)o1 (stereo partly drawn) -1.74%, CN(CC(=O)NC(=O)Nc1ccccc1F)Cc1ccccc1 -19.2%, Cc1ccc2c(c1)C1CN(C)CCC1N2C(=O)c1ccccc1NS(=O)(=O)c1ccc(F)cc1C (stereo not drawn) -23.3%, CCCCn1nnnc1C(c1cc2ccccc2o1)N(C)Cc1ccc(Cl)c(Cl)c1 (stereo not drawn) 16.5%, O=C(CCCC(=O)N1CCN(c2cccc(Cl)c2)CC1)c1ccccc1 11.7%, Cc1ccc(NC(=O)Cn2sc3ccccc3c2=O)cc1 -0.282%, Cc1ccc(CCC(=O)Nc2ncc(Cc3cc(Cl)ccc3Cl)s2)o1 -12.7%, COC(=O)c1ccc2nc(-c3ccc(Cl)cc3)c(Cc3cccc(F)c3)n2c1 88.8%, Cc1ccccc1-c1ccc2c(c1)O[C@@H](CN(C)Cc1ccc(C(=O)O)cc1)[C@@H](C)CN([C@H](C)CO)S2(=O)=O 17.1%, COc1ccc(-c2csc(C(O)c3cccc(Cl)c3)n2)cn1 (stereo not drawn) -24%, COc1ccc(C(=O)N2CCCCC2c2cc(C(=O)Nc3ccccc3)no2)cc1 (stereo not drawn) -19.9%, Cc1cc(Br)cn2c(Cc3cccc(F)c3)c(-c3cccc(Br)c3)nc12 0.913%, CC1CN(CCCOc2ccccc2-c2ccccc2)CC(C)O1 (stereo not drawn) -29.6%, Cc1ccc2c(c1)C1CN(C)CCC1N2C(=S)Nc1ccc(OC(F)F)cc1 (stereo not drawn) -6.37%, O=C(Nc1cccc2ccccc12)c1[nH]c(-c2ccccc2)c2c1C(=O)N(C1CC1)C2=O 81%, COc1ccccc1CNC(=O)c1cc(-c2cc(Cl)ccc2C)n[nH]1 3%, O=C(N1CCCCC1)N1CCN(C(=O)N2CCCCC2)CC1 -20.6%, O[C@@H]1C[C@H](c2ccccc2)N(Cc2cccs2)C[C@H]1n1cc(C2CC2)nn1 2.45%, C[C@@H]1CN([C@@H](C)CO)C(=O)c2cc(Br)cnc2O[C@H]1CN(C)Cc1ccc(-c2ccccc2)cc1 24.5%, Brc1ccccc1CN1CCC(Cc2ccccc2)CC1 -26.3%, CC(C)C[C@H]1CNC(=O)C(=O)N1C[C@@H]1CCCN1C[C@H](Cc1ccccc1)N1C[C@H](CC(C)C)N(CC2CCCCCC2)C(=O)C1=O -0.867%, COc1cccc(CNc2nc(NCc3cccs3)nc3ccsc23)c1 -28.6%, CCN(CC)CCNCc1ccc(OCc2ccc(Cl)nc2)c(OC)c1 -23.1%, CCN(CC)C(=O)C1=C(C)N(Cc2ccc(OC)cc2)C(=O)C(CC(=O)NCCCCc2ccccc2)C1 (stereo not drawn) 17.3%, CC(=O)N/C(=C\c1ccc(F)cc1)C(=O)NC(Cc1ccccc1)C(=O)O (stereo not drawn) 3.22%, O=C(O)c1ccccc1-c1cccc2nncn12 0%, COC(=O)c1ccc2c(c1)S(=O)(=O)NC2C (stereo not drawn) 18.4%, N#Cc1ccc(OCC(=O)Nc2nc(-c3ccccn3)cs2)cc1 -9.86%, CCN1C(=O)[C@H]2[C@@H](c3ccc(C(F)(F)F)cc3)N[C@]3(CCCN(Cc4ccc(Br)cc4)C3=O)[C@H]2C1=O 2.39%, CC(=O)NC(c1ccccc1)c1nc(-c2ccccc2C)cs1 (stereo not drawn) -13.7%, Cc1cc(NC(=O)c2cc3ccccc3o2)no1 3.37%, CCN1C(=NCc2ccc(OC)cc2)N[C@@H](CCc2ccccc2)[C@H](C(=O)NCc2ccc(OC)cc2)[C@H]1C 4.01%, O=C(COc1ccc(Cl)cc1[N+](=O)[O-])N1CCCCC1 -5.15%, COc1ccc2cc1Oc1ccc(cc1)C[C@H]1c3cc(c(OC)cc3CCN1C)Oc1c(O)c(OC)cc3c1[C@H](C2)N(C)CC3 -18.7%, Cc1ccc(CN2CC(N3CCC(Cc4ccccc4)CC3)CS2(=O)=O)cc1 (stereo not drawn) 6.13%, COc1ccc2cc(C3=CC(=O)C[C@H](c4ccc5c(c4)OCO5)C3)ccc2c1 6.05%, CC1CCCCN1S(=O)(=O)c1ccc(S(=O)(=O)N(CC(=O)Nc2ccccc2)Cc2cccs2)cc1 (stereo not drawn) 28.7%, O=C(Nc1ccccc1)O/N=C1/CCCc2occc21 -1.95%, COCCN1C(=O)N[C@@H](CCc2ccccc2)[C@H](C(C)=O)[C@H]1C 2.91%, Cc1nnc(SC(C)C(=O)c2c[nH]c3ccccc23)n1C1CC1 (stereo not drawn) 20.8%, CCc1nc2ccc(C(=O)NCCNC(C)=O)cn2c1N(CC)Cc1cccc(Br)c1 48.8%, COc1cccc(CC2(CO)CCCN(CC3=Cc4cc(OC)ccc4OC3)C2)c1 (stereo not drawn) -6.63%, O=C(/C=C/c1ccccc1[N+](=O)[O-])OCC(=O)N1CCCC1 9.84%, CCc1ccc(-c2nn(-c3ccccc3)cc2CSC(=N)N)cc1 6.38%, CCOC(=O)c1ccn(S(=O)(=O)c2ccc(C)cc2)c1-c1ccccc1 -20.6%, Cn1c(CNC(=O)c2ccco2)nnc1SCC(=O)N1CCN(c2ccccc2)CC1 9.96%, Cn1c(=O)n(C)c2cc(S(=O)(=O)N3CCCc4ccccc43)ccc21 5.19%, O=C1NC(O)CCN1C1CC(O)C(CO)O1 (stereo not drawn) 11%, CN(C)CCNC(=O)c1cccc(-c2cnc3c(NC=O)cc(-c4cccc(C(F)(F)F)c4)cn23)c1 0%, COc1cc(CNCc2ccc(OC)c3ccccc23)cc(OC)c1OC 4.84%, CN1OC[C@@H]2CN(C(=O)C(C)(C)C)[C@H](c3ccc(-n4ccnc4)cc3)C[C@@H]21 22.8%, Cc1cc(Cl)ccc1-c1nc(NCCN(C)C)nc2ccsc12 -28.3%, CC(C)Nc1nc(N(c2ccccc2)c2ccccc2)nc(-n2ccnc2)n1 16.7%

Max response, negative = inhibition, active:
COc1ccccc1NC(=O)CCN1CCN(c2ccc(Cl)cc2)CC1 -52.9%, CSc1ncnc2c1ncn2CCCNCC1CCCCC1 -105%, CCCN(CCC)CCNC(=O)c1cc2c(C)nc3ccccc3c2o1 -52.4%, COc1ccc2c(c1)c(=Cc1ccc(N(C)C)cc1)c1cc(-c3ccccc3)[n+](C)n12 -65.2%, Cc1cccc(C)c1Cn1c(C)c(C(=O)NCc2cccc(Cl)c2)sc1=O -105%, COc1cccc2c1C(=O)c1c(O)c3c(c(O)c1C2=O)CC(O)(C(C)=NNC(=O)c1ccc(Cl)c(Cl)c1)CC3OC1CC(N)C(O)C(C)O1 (stereo not drawn) -50.5%, CN=C1C=C/C(=N/N=c2\ccn(O)cc2C)C=C1C -67.8%, Cc1ccc(S(=O)(=O)N(CCCN(C)C)Cc2ccc3c(c2)OCO3)cc1 -51.8%, Cc1cccc(CN2CCC(CNC(=O)Nc3ccc(F)c(Cl)c3)CC2)c1 -60.2%, CN(C)/N=C/c1cc(Cl)cc([N+](=O)[O-])c1O -79.8%, Cc1ccc(NC(=S)N(CCCN2CCC(C)CC2)Cc2ccco2)cc1 -63.3%, CC1(Oc2ccc(Cl)cc2)CCN(Cc2csc3ccccc23)C1 (stereo not drawn) -85.5%, Clc1ccc(CN2CCCCCC2)cc1Cl -62.3%, O=[N+]([O-])c1ccc(N=NNc2ccc([N+](=O)[O-])cc2)cc1 -50.6%, CCOC(=O)NCc1ccc2c(c1)OCO2 -52.8%, COc1ccc(S(=O)(=O)N/N=C\c2ccc(OC)c(COc3ccc(C)cc3[N+](=O)[O-])c2)cc1 -59.9%, Cn1c(=O)[nH]c(=O)c2c1nc(N1CCN(CCO)CC1)n2CCSc1nc2ccccc2s1 -66.2%, CCOc1ccc(-n2c(O)c(/C=N/Nc3nc(C)cc(C)n3)c3ccccc3c2=O)cc1 -56.4%
